Assays:
Experiment in all cases: DAPPL (digital affinity profiling via proximity ligation, sequencing); 10 mM Tris-HCl pH 7.5, 50 mM NaCl, 1 mM DTT, 4% glycerol, room temperature, 30 min; GST-TFs on glutathione beads, 16-mer random dsDNA library, 0.1% formaldehyde crosslink after washing; high values mean tight binding
FLI1 = molecular target: T1, FLI1 (Homo sapiens, UniProt Q01543 1-452); conditions: protein: recombinant; tags: N-terminal GST; dsDNA, one strand shown
T1 sequence: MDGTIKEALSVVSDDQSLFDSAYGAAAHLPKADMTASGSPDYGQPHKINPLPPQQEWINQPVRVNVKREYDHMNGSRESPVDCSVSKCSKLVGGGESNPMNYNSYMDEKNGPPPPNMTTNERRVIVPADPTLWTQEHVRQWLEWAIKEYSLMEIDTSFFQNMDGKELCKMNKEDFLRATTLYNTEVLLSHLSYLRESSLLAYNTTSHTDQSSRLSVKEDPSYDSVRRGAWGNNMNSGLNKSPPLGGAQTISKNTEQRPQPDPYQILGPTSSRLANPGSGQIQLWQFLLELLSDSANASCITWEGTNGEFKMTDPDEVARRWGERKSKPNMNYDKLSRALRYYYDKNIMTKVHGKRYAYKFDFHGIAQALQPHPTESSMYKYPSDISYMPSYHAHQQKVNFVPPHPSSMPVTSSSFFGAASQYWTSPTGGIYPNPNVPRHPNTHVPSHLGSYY
How it was run: (§1)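 The binding signal reported is, for every hexamer, its read frequency for a factor over its read frequency for the tag-only sample. Reads came from pools of yeast-expressed, GST-fused human transcription factors on glutathione beads, barcoded with DNA and mixed with that sample, which were incubated with 200 nmole of a random double-stranded 16-mer DNA library in Tris/NaCl/DTT/glycerol buffer at room temperature for 30 min. After washing, the pools were crosslinked with 0.1% formaldehyde, proximity-ligated with BsaI/T4 ligase for 1 h at 37 °C, PCR-amplified and sequenced on an Illumina NextSeq500.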

ELK1 = molecular target: T2, ELK1 (Homo sapiens, UniProt P19419 1-428); conditions: protein: recombinant; tags: N-terminal GST; dsDNA, one strand shown
T2 sequence: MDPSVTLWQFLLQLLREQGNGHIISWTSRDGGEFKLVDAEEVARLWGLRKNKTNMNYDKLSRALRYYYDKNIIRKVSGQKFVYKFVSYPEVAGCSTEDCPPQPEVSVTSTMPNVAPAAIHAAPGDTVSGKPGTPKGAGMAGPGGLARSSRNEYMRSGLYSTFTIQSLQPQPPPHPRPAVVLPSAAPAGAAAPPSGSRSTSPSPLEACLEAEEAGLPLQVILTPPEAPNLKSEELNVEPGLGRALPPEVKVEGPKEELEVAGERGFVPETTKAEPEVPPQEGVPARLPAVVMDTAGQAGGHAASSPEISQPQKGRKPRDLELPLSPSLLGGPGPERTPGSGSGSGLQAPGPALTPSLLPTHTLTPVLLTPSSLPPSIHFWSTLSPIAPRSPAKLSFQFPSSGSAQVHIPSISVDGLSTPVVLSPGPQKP
How it was run: as §1

GABPA = molecular target: T3, GABPA (Homo sapiens, UniProt Q06546 1-454); conditions: protein: recombinant; tags: N-terminal GST; dsDNA, one strand shown
T3 sequence: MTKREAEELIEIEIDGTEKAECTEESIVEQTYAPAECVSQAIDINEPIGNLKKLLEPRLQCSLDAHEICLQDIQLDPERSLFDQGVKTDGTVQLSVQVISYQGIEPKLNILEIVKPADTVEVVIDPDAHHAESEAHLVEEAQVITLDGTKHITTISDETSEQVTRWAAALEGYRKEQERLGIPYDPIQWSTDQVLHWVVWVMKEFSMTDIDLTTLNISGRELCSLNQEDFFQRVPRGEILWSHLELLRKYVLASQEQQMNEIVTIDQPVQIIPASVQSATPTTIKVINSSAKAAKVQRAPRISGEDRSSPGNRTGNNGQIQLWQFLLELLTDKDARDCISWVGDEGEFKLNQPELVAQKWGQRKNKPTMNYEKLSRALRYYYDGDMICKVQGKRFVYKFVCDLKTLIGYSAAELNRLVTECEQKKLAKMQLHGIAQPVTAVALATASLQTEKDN
How it was run: as §1

ERG = molecular target: T4, ERG (Homo sapiens, UniProt P11308 1-479); conditions: protein: recombinant; tags: N-terminal GST; dsDNA, one strand shown
T4 sequence: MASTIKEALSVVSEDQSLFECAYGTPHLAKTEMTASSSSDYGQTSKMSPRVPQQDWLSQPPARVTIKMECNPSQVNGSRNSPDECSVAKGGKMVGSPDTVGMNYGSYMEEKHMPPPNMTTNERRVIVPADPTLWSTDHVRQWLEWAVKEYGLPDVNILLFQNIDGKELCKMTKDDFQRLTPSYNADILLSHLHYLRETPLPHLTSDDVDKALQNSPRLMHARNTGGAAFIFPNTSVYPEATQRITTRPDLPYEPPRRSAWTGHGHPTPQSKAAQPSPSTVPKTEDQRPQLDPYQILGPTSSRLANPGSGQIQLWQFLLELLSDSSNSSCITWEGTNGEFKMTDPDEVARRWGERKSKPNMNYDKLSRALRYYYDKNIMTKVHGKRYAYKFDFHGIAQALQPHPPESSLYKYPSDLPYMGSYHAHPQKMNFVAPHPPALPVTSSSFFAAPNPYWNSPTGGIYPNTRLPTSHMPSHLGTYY
How it was run: as §1

ELF1 = ELF1 (Homo sapiens, UniProt P32519 1-619); conditions: protein: recombinant; tags: N-terminal GST; dsDNA, one strand shown
How it was run: as §1

EHF = molecular target: T5, EHF (Homo sapiens, UniProt Q9NZC4 1-300); conditions: protein: recombinant; tags: N-terminal GST; dsDNA, one strand shown
T5 sequence: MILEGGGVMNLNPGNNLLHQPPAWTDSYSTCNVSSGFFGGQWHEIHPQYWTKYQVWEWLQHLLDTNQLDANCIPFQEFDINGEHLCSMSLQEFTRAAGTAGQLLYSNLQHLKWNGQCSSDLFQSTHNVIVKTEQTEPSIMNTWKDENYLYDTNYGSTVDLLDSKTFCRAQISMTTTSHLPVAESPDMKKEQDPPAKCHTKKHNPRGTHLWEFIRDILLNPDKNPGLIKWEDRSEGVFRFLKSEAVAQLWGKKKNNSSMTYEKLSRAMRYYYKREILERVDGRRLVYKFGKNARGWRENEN
How it was run: as §1

SPI1 = SPI1 (Homo sapiens, UniProt P17947 1-270); conditions: protein: recombinant; tags: N-terminal GST; dsDNA, one strand shown
How it was run: as §1

SPIB = SPIB (Homo sapiens, UniProt Q01892 1-262); conditions: protein: recombinant; tags: N-terminal GST; dsDNA, one strand shown
How it was run: as §1

ELK3 = molecular target: T6, ELK3 (Homo sapiens, UniProt P41970 1-407); conditions: protein: recombinant; tags: N-terminal GST; dsDNA, one strand shown
T6 sequence: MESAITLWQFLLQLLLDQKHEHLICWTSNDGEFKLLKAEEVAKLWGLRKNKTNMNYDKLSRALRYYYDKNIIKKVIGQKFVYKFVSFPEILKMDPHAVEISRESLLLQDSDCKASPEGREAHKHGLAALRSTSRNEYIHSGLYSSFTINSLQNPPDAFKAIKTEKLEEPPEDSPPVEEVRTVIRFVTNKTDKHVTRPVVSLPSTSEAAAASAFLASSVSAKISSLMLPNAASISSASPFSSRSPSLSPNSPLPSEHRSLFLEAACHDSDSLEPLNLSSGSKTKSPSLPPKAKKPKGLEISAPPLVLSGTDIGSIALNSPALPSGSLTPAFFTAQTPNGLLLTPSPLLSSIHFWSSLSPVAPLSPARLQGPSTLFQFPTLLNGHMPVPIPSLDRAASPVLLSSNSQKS
How it was run: as §1

FEV = molecular target: T7, FEV (Homo sapiens, UniProt Q99581 1-238); conditions: protein: recombinant; tags: N-terminal GST; dsDNA, one strand shown
T7 sequence: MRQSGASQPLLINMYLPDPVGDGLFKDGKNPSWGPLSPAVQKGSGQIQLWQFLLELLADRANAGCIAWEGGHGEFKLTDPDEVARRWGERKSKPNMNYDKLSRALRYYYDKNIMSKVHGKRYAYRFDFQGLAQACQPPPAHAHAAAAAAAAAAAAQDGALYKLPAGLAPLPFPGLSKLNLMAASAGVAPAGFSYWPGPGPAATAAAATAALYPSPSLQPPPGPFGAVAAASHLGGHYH
How it was run: as §1

ETV5 = ETV5 (Homo sapiens, UniProt P41161 1-510); conditions: protein: recombinant; tags: N-terminal GST; dsDNA, one strand shown
How it was run: as §1

HSF1 = HSF1 (Homo sapiens, UniProt Q00613 1-529); conditions: protein: recombinant; tags: N-terminal GST; chain copies: 3; dsDNA, one strand shown
How it was run: as §1

SPIC = molecular target: T8, SPIC (Homo sapiens, UniProt Q8N5J4 1-248); conditions: protein: recombinant; tags: N-terminal GST; dsDNA, one strand shown
T8 sequence: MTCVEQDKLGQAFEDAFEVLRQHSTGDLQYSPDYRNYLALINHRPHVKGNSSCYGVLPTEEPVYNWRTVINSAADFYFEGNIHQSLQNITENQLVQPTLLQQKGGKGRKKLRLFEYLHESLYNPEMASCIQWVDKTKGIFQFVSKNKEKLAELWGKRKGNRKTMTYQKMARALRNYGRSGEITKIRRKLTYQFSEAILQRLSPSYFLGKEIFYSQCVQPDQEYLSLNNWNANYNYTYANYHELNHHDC
How it was run: as §1

ELF4 = ELF4 (Homo sapiens, UniProt Q99607 1-663); conditions: protein: recombinant; tags: N-terminal GST; dsDNA, one strand shown
How it was run: as §1

ELK4 = molecular target: T9, ELK4 (Homo sapiens, UniProt P28324-2 1-405); conditions: protein: recombinant; tags: N-terminal GST; dsDNA, one strand shown
T9 sequence: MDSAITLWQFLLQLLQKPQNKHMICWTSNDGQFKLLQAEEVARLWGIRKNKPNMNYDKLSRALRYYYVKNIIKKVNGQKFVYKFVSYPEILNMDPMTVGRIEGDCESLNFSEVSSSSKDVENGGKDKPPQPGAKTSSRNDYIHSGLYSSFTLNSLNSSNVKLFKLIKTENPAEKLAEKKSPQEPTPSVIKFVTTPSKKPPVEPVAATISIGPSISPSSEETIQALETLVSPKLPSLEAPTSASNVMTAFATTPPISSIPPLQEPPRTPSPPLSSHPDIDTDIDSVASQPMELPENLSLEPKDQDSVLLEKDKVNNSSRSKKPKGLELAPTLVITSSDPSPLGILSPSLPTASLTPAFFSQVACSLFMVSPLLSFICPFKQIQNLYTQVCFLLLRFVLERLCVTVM
How it was run: as §1

ETV2 = molecular target: T10, ETV2 (Homo sapiens, UniProt O00321 1-342); conditions: protein: recombinant; tags: N-terminal GST; dsDNA, one strand shown
T10 sequence: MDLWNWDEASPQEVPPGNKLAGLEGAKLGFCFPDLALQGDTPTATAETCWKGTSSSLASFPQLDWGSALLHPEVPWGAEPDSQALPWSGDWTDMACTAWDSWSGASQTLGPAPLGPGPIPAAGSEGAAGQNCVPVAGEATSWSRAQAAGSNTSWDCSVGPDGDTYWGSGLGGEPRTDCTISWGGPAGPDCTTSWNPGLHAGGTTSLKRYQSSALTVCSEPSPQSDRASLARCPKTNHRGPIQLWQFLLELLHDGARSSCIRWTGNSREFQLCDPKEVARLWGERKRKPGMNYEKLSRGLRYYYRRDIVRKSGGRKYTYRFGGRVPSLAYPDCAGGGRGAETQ
How it was run: as §1

ELF3 = molecular target: T11, ELF3 (Homo sapiens, UniProt P78545 1-371); conditions: protein: recombinant; tags: N-terminal GST; dsDNA, one strand shown
T11 sequence: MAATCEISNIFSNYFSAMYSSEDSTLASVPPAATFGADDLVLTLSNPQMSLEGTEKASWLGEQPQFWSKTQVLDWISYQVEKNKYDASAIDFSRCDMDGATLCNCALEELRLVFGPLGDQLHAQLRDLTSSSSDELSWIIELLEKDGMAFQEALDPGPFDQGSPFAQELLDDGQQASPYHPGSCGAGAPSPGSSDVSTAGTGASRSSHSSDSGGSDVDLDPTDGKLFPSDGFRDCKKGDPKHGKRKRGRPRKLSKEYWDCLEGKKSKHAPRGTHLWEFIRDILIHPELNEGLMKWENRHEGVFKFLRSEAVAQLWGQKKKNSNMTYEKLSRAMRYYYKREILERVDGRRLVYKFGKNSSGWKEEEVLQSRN
How it was run: as §1

ETV1 = ETV1 (Homo sapiens, UniProt P50549 1-477); conditions: protein: recombinant; tags: N-terminal GST; dsDNA, one strand shown
How it was run: as §1

Chain of ETV1 (P50549 whole entry): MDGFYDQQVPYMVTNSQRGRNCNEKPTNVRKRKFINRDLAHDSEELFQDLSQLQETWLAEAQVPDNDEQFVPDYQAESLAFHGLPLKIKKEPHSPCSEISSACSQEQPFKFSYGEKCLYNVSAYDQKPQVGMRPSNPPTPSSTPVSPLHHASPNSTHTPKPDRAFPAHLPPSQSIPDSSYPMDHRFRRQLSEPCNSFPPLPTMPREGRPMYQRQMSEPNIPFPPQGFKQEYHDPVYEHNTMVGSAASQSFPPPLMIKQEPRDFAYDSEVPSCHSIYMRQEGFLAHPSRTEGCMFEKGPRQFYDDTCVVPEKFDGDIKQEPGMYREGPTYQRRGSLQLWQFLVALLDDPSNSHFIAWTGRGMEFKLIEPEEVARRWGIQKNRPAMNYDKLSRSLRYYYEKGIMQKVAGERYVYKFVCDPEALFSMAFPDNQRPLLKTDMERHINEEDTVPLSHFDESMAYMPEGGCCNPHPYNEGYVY
Chain of ELF4 (Q99607 whole entry): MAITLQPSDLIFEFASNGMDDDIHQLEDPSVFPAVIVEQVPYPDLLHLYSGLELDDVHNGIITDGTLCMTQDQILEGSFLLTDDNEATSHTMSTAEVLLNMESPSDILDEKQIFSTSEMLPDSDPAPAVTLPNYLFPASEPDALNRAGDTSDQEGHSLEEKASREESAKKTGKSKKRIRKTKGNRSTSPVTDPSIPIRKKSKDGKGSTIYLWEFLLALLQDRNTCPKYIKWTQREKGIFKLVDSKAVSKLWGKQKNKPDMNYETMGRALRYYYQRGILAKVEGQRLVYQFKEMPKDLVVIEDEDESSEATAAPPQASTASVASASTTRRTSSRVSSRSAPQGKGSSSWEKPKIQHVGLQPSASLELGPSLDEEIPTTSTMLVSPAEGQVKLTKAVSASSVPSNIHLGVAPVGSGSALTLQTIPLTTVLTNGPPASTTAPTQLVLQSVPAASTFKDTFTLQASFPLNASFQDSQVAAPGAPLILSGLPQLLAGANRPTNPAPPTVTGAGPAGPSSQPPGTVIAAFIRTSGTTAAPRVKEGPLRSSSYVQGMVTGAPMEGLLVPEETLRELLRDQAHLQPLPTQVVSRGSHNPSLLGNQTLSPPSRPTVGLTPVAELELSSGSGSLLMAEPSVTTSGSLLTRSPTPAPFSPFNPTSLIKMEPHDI
Chain of SPIB (Q01892 whole entry): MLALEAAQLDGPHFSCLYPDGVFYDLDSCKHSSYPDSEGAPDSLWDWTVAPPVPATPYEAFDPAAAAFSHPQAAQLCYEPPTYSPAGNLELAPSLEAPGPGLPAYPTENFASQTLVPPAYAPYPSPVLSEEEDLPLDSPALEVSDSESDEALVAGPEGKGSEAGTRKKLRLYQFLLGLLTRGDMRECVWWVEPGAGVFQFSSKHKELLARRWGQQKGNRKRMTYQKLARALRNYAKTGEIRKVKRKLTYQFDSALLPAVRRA
Chain of ETV5 (P41161 whole entry): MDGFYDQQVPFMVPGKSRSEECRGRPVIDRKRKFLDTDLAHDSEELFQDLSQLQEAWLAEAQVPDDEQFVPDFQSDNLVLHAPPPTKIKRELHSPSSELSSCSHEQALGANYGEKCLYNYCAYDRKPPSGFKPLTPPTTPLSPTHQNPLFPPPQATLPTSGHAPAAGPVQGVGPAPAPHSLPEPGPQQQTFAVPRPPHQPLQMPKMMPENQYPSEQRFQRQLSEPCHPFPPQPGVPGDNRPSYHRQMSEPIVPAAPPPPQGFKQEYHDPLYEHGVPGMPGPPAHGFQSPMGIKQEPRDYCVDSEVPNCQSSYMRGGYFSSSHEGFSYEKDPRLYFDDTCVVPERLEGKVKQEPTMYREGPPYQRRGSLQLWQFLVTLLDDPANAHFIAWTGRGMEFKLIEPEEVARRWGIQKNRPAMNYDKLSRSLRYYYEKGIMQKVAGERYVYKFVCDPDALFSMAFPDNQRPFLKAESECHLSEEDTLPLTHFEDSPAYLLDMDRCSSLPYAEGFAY
Chain of ELF1 (P32519 whole entry): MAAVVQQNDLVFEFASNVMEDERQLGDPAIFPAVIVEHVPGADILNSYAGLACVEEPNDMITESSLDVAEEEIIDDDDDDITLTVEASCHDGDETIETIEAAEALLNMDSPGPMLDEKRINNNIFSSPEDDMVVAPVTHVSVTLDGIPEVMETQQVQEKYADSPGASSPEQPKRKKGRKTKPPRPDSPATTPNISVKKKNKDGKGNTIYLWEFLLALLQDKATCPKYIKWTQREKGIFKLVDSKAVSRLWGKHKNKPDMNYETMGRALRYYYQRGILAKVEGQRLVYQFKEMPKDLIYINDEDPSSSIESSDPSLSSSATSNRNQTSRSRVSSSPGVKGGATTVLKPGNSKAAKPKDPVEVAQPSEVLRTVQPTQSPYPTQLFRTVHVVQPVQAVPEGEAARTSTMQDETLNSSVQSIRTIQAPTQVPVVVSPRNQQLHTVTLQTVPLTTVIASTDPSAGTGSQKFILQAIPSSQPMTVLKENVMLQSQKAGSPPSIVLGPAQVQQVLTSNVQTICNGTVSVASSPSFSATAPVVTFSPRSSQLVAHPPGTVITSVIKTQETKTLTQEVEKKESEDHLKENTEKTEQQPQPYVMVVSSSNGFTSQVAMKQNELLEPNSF
Chain of HSF1 (Q00613 whole entry): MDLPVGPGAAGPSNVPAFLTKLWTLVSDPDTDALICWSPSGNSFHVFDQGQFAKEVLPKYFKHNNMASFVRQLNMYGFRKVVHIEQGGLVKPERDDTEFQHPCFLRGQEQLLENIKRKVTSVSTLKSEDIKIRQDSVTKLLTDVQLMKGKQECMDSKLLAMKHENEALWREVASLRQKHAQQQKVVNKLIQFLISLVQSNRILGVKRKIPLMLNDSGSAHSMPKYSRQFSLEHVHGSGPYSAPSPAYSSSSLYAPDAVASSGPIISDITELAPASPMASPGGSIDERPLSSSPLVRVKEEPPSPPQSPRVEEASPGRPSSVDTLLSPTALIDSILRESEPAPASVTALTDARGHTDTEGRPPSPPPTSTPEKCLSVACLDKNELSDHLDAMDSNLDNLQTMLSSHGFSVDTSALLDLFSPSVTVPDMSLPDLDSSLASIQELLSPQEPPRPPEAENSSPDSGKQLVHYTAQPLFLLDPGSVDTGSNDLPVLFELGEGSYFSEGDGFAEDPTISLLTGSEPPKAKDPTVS

Sequence: CTCGCC
- binding signal (FLI1): 1.16 fold enrichment (6-mer frequency, TF over GST control)
- binding signal (ELK1): 1.38 fold enrichment (6-mer frequency, TF over GST control)
- binding signal (GABPA): 1.26 fold enrichment (6-mer frequency, TF over GST control)
- binding signal (ERG): 1.21 fold enrichment (6-mer frequency, TF over GST control)
- binding signal (ELF1): 1.25 fold enrichment (6-mer frequency, TF over GST control)
- binding signal (EHF): 1.19 fold enrichment (6-mer frequency, TF over GST control)
- binding signal (SPI1): 1.17 fold enrichment (6-mer frequency, TF over GST control)
- binding signal (SPIB): 1.24 fold enrichment (6-mer frequency, TF over GST control)
- binding signal (ELK3): 1.25 fold enrichment (6-mer frequency, TF over GST control)
- binding signal (FEV): 1.21 fold enrichment (6-mer frequency, TF over GST control)
- binding signal (ETV5): 1.23 fold enrichment (6-mer frequency, TF over GST control)
- binding signal (HSF1): 1.06 fold enrichment (6-mer frequency, TF over GST control)
- binding signal (SPIC): 1.2 fold enrichment (6-mer frequency, TF over GST control)
- binding signal (ELF4): 1.29 fold enrichment (6-mer frequency, TF over GST control)
- binding signal (ELK4): 1.31 fold enrichment (6-mer frequency, TF over GST control)
- binding signal (ETV2): 1.32 fold enrichment (6-mer frequency, TF over GST control)
- binding signal (ELF3): 1.43 fold enrichment (6-mer frequency, TF over GST control)
- binding signal (ETV1): 1.26 fold enrichment (6-mer frequency, TF over GST control)

— paper PMC7862700, “An all-to-all approach to the identification of sequence-specific readers for epigenetic DNA modifications on cytosine”
